Here are results for 15 compounds from PubChem BioAssay.

Experiment [1] addresses Cell division control protein 42 homolog (Homo sapiens) (UniProt P60953). Briefly: activated mutant Cdc42 GTP-binding inhibitors, dose response, biochemical, multiplex bead flow cytometry, Bodipy-FL-GTP (AID 1333).
The target is the same in experiment [2]. Briefly: wildtype Cdc42 GTP-binding inhibitors, dose response, biochemical, multiplex bead flow cytometry, Bodipy-FL-GTP (AID 1334;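 active = fitted half-maximal concentration within the tested range, moderate curve steepness, significant signal drop, and little compound fluorescence or bead-linkage interference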). The conditions noted are these: bead-based flow cytometry, Bodipy-FL-GTP binding to GST-Cdc42; at 100 µM (top of the series) unless noted.
Experiment [3] addresses GTPase HRas (Homo sapiens) (UniProt P01112). The experiment can be described thus: inhibitors of GTP binding to wildtype Ras, dose response, biochemical, multiplex bead flow cytometry (AID 1335;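 active = fitted half-maximal concentration within 10 nM to 100 µM, steepness 0.5 to 2, significant signal drop, low assay interference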). The conditions noted are these: bead-based flow cytometry, Bodipy-GTP binding to GST-Ras; at 100 µM (top of the series) unless noted.
Experiment [4] relates to Ras-related protein Rab-7a (dog), GTP binding. The experiment can be described thus: Rab7 GTP binding inhibitors, potency, dose response, biochemical, wildtype, multiplex bead flow cytometry (AID 1336; call rule not given here).
The target of experiment [5] is Ras-related C3 botulinum toxin substrate 1 (Homo sapiens) (UniProt P63000). The experiment can be described thus: wildtype Rac1 GTP binding inhibitors, dose response, biochemical, multiplex bead flow cytometry (AID 1340;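 active = dose curve with midpoint inside tested range, moderate steepness, plateau gap beyond fit error, low compound glow and bead-link interference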). The conditions noted are these: GST-Rac1 beads, Bodipy-FL-GTP binding; at 100 µM (top of the series) unless noted.
Experiment [6] addresses GTPase HRas (Homo sapiens) (UniProt P01112). The experiment can be described thus: activated Ras mutant GTP binding inhibitors, dose response, biochemical, multiplex bead flow cytometry (AID 1341;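 active = dose-response curve with midpoint inside the tested range, moderate steepness, significant amplitude and little compound fluorescence or bead-attachment interference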;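 also: GST-tagged constitutively activated Ras mutant immobilized on beads and multiplexed with other GTPases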).

For part of these data: Measured potencies and affinities stand elsewhere. Calls of active or inactive are those of the source.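 The calls were made as follows, unless noted: active = fitted half-maximal concentration within the tested dose range, moderate curve steepness, a statistically real signal drop, and little compound fluorescence or tag-binding interference; inactive = the rest.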

Chain of Cell division control protein 42 homolog (Homo sapiens) (P60953 whole entry, looked up): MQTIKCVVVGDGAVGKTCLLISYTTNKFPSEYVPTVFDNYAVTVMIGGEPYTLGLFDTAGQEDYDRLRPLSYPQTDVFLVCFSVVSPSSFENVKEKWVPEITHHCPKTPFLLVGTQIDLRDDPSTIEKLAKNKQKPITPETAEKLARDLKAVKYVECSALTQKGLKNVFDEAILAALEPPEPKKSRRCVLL
Chain of GTPase HRas (Homo sapiens) (P01112 whole entry, looked up): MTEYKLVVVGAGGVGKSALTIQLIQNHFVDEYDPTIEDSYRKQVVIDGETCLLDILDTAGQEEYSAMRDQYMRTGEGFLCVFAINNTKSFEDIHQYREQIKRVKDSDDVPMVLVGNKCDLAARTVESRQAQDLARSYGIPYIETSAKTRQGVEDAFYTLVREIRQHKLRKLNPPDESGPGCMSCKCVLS

Turning to `COc1ccc(OC)c(S(=O)(=O)Nc2ccc(O)c(Sc3ncn[nH]3)c2)c1`, the compound was called inactive in experiment [1], in experiment [4] and in experiment [6]. In experiment [2], the fluorescence, percent of control (lower = inhibition) was found to be 48.6%. This compound also registered a GTP binding, percent of control in experiment [3] of 65.1%. The compound further registered a GTP binding signal, raw median fluorescence (lower = inhibition) (MCF (arbitrary fluorescence units)) in experiment [5] of 189.

Regarding `Cc1cc(C(F)F)n2nc(C(=O)Nc3ccc(S(=O)(=O)NC45CC6CC(CC(C6)C4)C5)cc3)nc2n1`, the call in experiment [1], in experiment [4] and in experiment [6] was inactive. Further, the fluorescence, percent of control (lower = inhibition) in experiment [2] came to 35%. The compound further returned a GTP binding, percent of control in experiment [3] of 82.9%. In experiment [5], this compound returned a GTP binding signal, raw median fluorescence (lower = inhibition) (MCF (arbitrary fluorescence units)) of 254.

For the compound `CCOC(=O)Cn1nnnc1C(CC)N(Cc1cccs1)Cc1cc2cc(C)ccc2[nH]c1=O` (stereo not given), the compound was called inactive in experiment [1], in experiment [4] and in experiment [6]. The fluorescence, percent of control (lower = inhibition) in experiment [2] is 96.4%. In experiment [3], this compound yielded a GTP binding, percent of control of 186%. This compound registered a GTP binding signal, raw median fluorescence (lower = inhibition) (MCF (arbitrary fluorescence units)) in experiment [5] of 194.

Regarding `COc1ccccc1OCCn1cc(C(=O)O)c2c(C)cccc21`, the result in experiment [1], in experiment [4] and in experiment [6] was inactive. In addition, the fluorescence, percent of control (lower = inhibition) in experiment [2] amounted to 56.8%. This compound gave a GTP binding, percent of control in experiment [3] of 202%. Also, the GTP binding signal, raw median fluorescence (lower = inhibition) (MCF (arbitrary fluorescence units)) in experiment [5] amounted to 55.3.

On to `Cc1cc(N/N=C/c2ccc(O)cc2O)nc(-c2ccccc2O)n1`, for which the compound was called inactive in experiment [1], in experiment [4] and in experiment [6]. Also, the fluorescence, percent of control (lower = inhibition) in experiment [2] was found to be 40.3%. The compound further yielded a GTP binding, percent of control in experiment [3] of 48.8%. In experiment [5], this compound gave a GTP binding signal, raw median fluorescence (lower = inhibition) (MCF (arbitrary fluorescence units)) of 143.

Turning to `Nc1ccc(-c2cn3cccnc3n2)cc1`, the compound was called inactive in experiment [1], in experiment [4] and in experiment [6]. Moreover, the fluorescence, percent of control (lower = inhibition) in experiment [2] was determined as 40.9%. In experiment [3], this compound gave a GTP binding, percent of control of 88.5%. Besides, the GTP binding signal, raw median fluorescence (lower = inhibition) (MCF (arbitrary fluorescence units)) in experiment [5] worked out at 287.

As for `COc1cc(NC(=O)c2cccs2)c(OC)cc1NC(=O)CCC(=O)Nc1ccc2ncccc2c1`, the outcome in experiment [1], in experiment [4] and in experiment [6] was inactive. For the same compound, the fluorescence, percent of control (lower = inhibition) in experiment [2] turned out to be 30.9%. Further, the GTP binding, percent of control in experiment [3] was 69.1%. For the same compound, the GTP binding signal, raw median fluorescence (lower = inhibition) (MCF (arbitrary fluorescence units)) in experiment [5] came to 196.

Regarding `CCCNC(=O)C(=O)NCc1ccccn1`, the result in experiment [1], in experiment [4] and in experiment [6] was inactive. Further, the fluorescence, percent of control (lower = inhibition) in experiment [2] stood at 41.2%. This compound returned a GTP binding, percent of control in experiment [3] of 91.1%. Also, the GTP binding signal, raw median fluorescence (lower = inhibition) (MCF (arbitrary fluorescence units)) in experiment [5] was found to be 323.

As for `COc1ccc(CCNC(=O)C2CCCN2C(=O)NC2CCCCC2)cc1OC` (stereo not given), the outcome in experiment [1], in experiment [4] and in experiment [6] was inactive. Moreover, the fluorescence, percent of control (lower = inhibition) in experiment [2] is 50.7%. Besides, in experiment [3], the GTP binding, percent of control stood at 180%. The compound further registered a GTP binding signal, raw median fluorescence (lower = inhibition) (MCF (arbitrary fluorescence units)) in experiment [5] of 184.

`O=C(O)c1c(C(F)(F)F)ccnc1SCc1ccccc1`: the call in experiment [1], in experiment [4] and in experiment [6] was inactive. The fluorescence, percent of control (lower = inhibition) in experiment [2] came out at 62%. The GTP binding, percent of control in experiment [3] worked out at 228%. The same compound yielded a GTP binding signal, raw median fluorescence (lower = inhibition) (MCF (arbitrary fluorescence units)) in experiment [5] of 55.9.

Consider `O=C(O)C1CCCN1C(=O)OCc1ccccc1` (stereo not given), for which the outcome in experiment [1], in experiment [4] and in experiment [6] was inactive. Moreover, in experiment [2], the fluorescence, percent of control (lower = inhibition) turned out to be 108%. This compound also registered a GTP binding, percent of control in experiment [3] of 188%. This compound yielded a GTP binding signal, raw median fluorescence (lower = inhibition) (MCF (arbitrary fluorescence units)) in experiment [5] of 235.

Consider `O=C(O)Cc1coc2cc3c(cc12)CCC3`, for which the compound was called inactive in experiment [1], in experiment [4] and in experiment [6]. The fluorescence, percent of control (lower = inhibition) in experiment [2] worked out at 29.9%. Also, in experiment [3], the GTP binding, percent of control came to 79.1%. In experiment [5], this compound gave a GTP binding signal, raw median fluorescence (lower = inhibition) (MCF (arbitrary fluorescence units)) of 251.

Regarding `COc1cc(/C=N/NC(=O)CN(Cc2ccco2)S(=O)(=O)c2ccccc2)ccc1O`, the outcome in experiment [1], in experiment [4] and in experiment [6] was inactive. Also, the fluorescence, percent of control (lower = inhibition) in experiment [2] is 32.8%. In experiment [3], this compound returned a GTP binding, percent of control of 46.1%. This compound also had a GTP binding signal, raw median fluorescence (lower = inhibition) (MCF (arbitrary fluorescence units)) in experiment [5] of 104.

Consider `COc1ccc(OCc2ccccc2Br)c(C(=O)O)c1`, for which the result in experiment [1], in experiment [4] and in experiment [6] was inactive. In addition, the fluorescence, percent of control (lower = inhibition) in experiment [2] is 53%. In experiment [3], the GTP binding, percent of control worked out at 217%. Moreover, the GTP binding signal, raw median fluorescence (lower = inhibition) (MCF (arbitrary fluorescence units)) in experiment [5] was 49.3.

Take `COc1ccc(-n2c(C)cc(/C=C3\SC(=S)N(Cc4ccco4)C3=O)c2C)cc1`: the outcome in experiment [1], in experiment [4] and in experiment [6] was inactive. In addition, the fluorescence, percent of control (lower = inhibition) in experiment [2] worked out at 75.8%. In addition, the GTP binding, percent of control in experiment [3] amounted to 89.9%. This compound also registered a GTP binding signal, raw median fluorescence (lower = inhibition) (MCF (arbitrary fluorescence units)) in experiment [5] of 230.
